Inconclusive results are not listed. Where a call stands in place of a potency, no number is given. Active and inactive are the calls of the source. Calls follow the shape of the full dose curve.
Biological target: Acetylcholinesterase (Homo sapiens) (UniProt P22303)
Assay: Acetylcholinesterase (AChE) small molecule antagonists: fluorescence cell-based qHTS assay (AID 1347398); also: nearly all actives have a fitted effect of over 50% in size; also: potency is read from the fitted curve at half-maximal effect
Conditions: SH-SY5Y cells; Potency: AChE activity; outcome: AChE activity; series mostly up to 115 µM
In short: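 Human SH-SY5Y cells were plated overnight at 37 C, exposed to compound for 30 min at 37 C, 5% CO2, then given acetylthiocholine plus Thiolite Green for 40 min at room temperature; thiocholine fluorescence (Ex/Em 490/520 nm) reports endogenous AChE activity.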

Acetylcholinesterase (Homo sapiens), sequence (P22303 whole entry, looked up): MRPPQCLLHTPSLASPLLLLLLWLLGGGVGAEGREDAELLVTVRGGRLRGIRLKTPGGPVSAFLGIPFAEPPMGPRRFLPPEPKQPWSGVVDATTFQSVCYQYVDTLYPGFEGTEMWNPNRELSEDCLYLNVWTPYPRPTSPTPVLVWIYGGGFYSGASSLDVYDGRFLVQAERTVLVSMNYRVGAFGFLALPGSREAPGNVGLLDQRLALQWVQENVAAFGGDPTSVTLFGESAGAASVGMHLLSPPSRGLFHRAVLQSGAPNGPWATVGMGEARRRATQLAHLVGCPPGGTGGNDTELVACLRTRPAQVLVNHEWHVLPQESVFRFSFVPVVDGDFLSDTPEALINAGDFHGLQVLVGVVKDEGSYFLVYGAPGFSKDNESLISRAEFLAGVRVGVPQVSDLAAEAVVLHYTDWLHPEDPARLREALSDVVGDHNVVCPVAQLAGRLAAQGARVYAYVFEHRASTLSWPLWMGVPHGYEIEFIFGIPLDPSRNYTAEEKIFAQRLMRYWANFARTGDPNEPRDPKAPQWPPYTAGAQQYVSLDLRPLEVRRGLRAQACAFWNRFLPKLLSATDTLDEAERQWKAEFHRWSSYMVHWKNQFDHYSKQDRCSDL

Compound | Potency
CCN(CCC#N)c1ccc(N=Nc2ccc([N+](=O)[O-])cc2)cc1 | inactive
CCn1ccc(NS(=O)(=O)c2ccc(N)cc2)nc1=O | inactive
c1cnc2cc3c(cc2n1)C1CNCC3C1 | inactive
CCC(C)(C)C1CCCCC1OC(C)=O (stereo not given) | inactive
Cc1c(C(C)C)c(=O)n(-c2ccccc2)n1C | inactive
Oc1ccccc1Cc1ccccc1O | inactive
Nc1ccncc1N | inactive
CCCCCC1Nc2cc(C(F)(F)F)c(S(N)(=O)=O)cc2S(=O)(=O)N1 (stereo not given) | 9.77 µM (active)
O=C1O[C@H](CO)[C@@H](O)[C@H](O)[C@H]1O | inactive
CC/C(=C(\c1ccc(O)cc1)c1ccc(OCCN(C)C)cc1)c1ccccc1 | 40 µM (active)
COc1ccccc1Oc1c(NS(=O)(=O)c2ccc(C(C)(C)C)cc2)nc(-c2ncccn2)nc1OCCO | inactive
CC(C)=CCCC(C)CCO (stereo not given) | inactive
OCCCc1ccccc1 | inactive
O=c1oc2cc(O)ccc2c2oc3cc(O)ccc3c12 | inactive
CCCCCCCCCCCCOC(=O)c1cc(O)c(O)c(O)c1 | inactive
O=C(Cl)c1c(Cl)c(Cl)c(C(=O)Cl)c(Cl)c1Cl | inactive
CC1(C)O[C@@H]2C[C@H]3[C@@H]4C[C@H](F)C5=CC(=O)CC[C@]5(C)[C@H]4[C@@H](O)C[C@]3(C)[C@]2(C(=O)CO)O1 | inactive
C[C@]12CC[C@@H]3c4ccc(O)cc4C[C@@H](CCCCCCCCCS(=O)CCCC(F)(F)C(F)(F)F)[C@H]3[C@@H]1CC[C@@H]2O (stereo not given in full) | inactive
Fc1ccccc1 | inactive
O=Nc1ccc(NO)cc1 | inactive

Compound | Potency
Nc1ccn([C@H]2CC[C@@H](CO)O2)c(=O)n1 | inactive
CC(=O)OCCC(C)C | inactive
O=[N+]([O-])c1cc(N(CCO)CCO)ccc1NCCO | inactive
CC(C)[C@H]1CC[C@@H](C)CC1=O | inactive
CCO/C([O-])=N/c1c[n+](N2CCOCC2)no1 | inactive
CN(C)CCCNCCCN(C)C | inactive
CCOC(=O)O[C@]1(C(=O)OCCl)CC[C@H]2[C@@H]3CCC4=CC(=O)C=C[C@]4(C)[C@H]3[C@@H](O)C[C@@]21C | inactive
COc1ccc(Nc2ccccc2)c(C)c1 | inactive
COc1nccnc1CC(C)C | inactive
Cc1ccc2c(Cl)cc(Cl)c(O)c2n1 | inactive
CCCCCCCC(=O)OCC(O)CO (stereo not given) | inactive
Oc1cccc2cc3cccc(O)c3c(O)c12 | inactive
O=S(=O)(O)CCO | inactive
O=S(=O)(Oc1ccc(Cl)cc1)c1ccccc1 | inactive
OCC1CCCO1 (stereo not given) | inactive
CC(=O)c1ccc([N+](=O)[O-])cc1 | inactive
CCCCC(CC)COS(=O)(=O)O (stereo not given) | inactive
CCOc1ccc2nc(S(N)(=O)=O)sc2c1 | inactive
O=C(CCNNC(=O)c1ccncc1)NCc1ccccc1 | inactive
Cc1ccc(OC(=O)CC(C)C)cc1 | inactive

Biological target: Acetylcholinesterase (Homo sapiens) (UniProt P22303)
Assay: Acetylcholinesterase (AChE) small molecule antagonists: enzyme-based qHTS assay with human liver microsomes (AID 1347399); also: nearly all actives have a fitted effect of over 60% in size
Conditions: Potency: qHTS inhibition; outcome: qHTS inhibition; series mostly up to 115 µM
In short: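 Recombinant human AChE (50 mU/mL in the enzyme mix) and human liver microsomes (0.25 mg/mL final) were preincubated with compound and NADPH (0.25 mg/mL final) for 30 min at 37 C. Acetylthiocholine/DTNB was then added; thiocholine was read colorimetrically after 10 min at room temperature.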

Compound | Potency
CCN(CCC#N)c1ccc(N=Nc2ccc([N+](=O)[O-])cc2)cc1 | inactive
CCn1ccc(NS(=O)(=O)c2ccc(N)cc2)nc1=O | inactive
c1cnc2cc3c(cc2n1)C1CNCC3C1 | inactive
CCC(C)(C)C1CCCCC1OC(C)=O (stereo not given) | inactive
Cc1c(C(C)C)c(=O)n(-c2ccccc2)n1C | inactive
Oc1ccccc1Cc1ccccc1O | inactive
Nc1ccncc1N | inactive
CCCCCC1Nc2cc(C(F)(F)F)c(S(N)(=O)=O)cc2S(=O)(=O)N1 (stereo not given) | inactive
O=C1O[C@H](CO)[C@@H](O)[C@H](O)[C@H]1O | inactive
CC/C(=C(\c1ccc(O)cc1)c1ccc(OCCN(C)C)cc1)c1ccccc1 | inactive
COc1ccccc1Oc1c(NS(=O)(=O)c2ccc(C(C)(C)C)cc2)nc(-c2ncccn2)nc1OCCO | inactive
CC(C)=CCCC(C)CCO (stereo not given) | inactive
OCCCc1ccccc1 | inactive
O=c1oc2cc(O)ccc2c2oc3cc(O)ccc3c12 | inactive
CCCCCCCCCCCCOC(=O)c1cc(O)c(O)c(O)c1 | inactive
O=C(Cl)c1c(Cl)c(Cl)c(C(=O)Cl)c(Cl)c1Cl | inactive
CC1(C)O[C@@H]2C[C@H]3[C@@H]4C[C@H](F)C5=CC(=O)CC[C@]5(C)[C@H]4[C@@H](O)C[C@]3(C)[C@]2(C(=O)CO)O1 | inactive
C[C@]12CC[C@@H]3c4ccc(O)cc4C[C@@H](CCCCCCCCCS(=O)CCCC(F)(F)C(F)(F)F)[C@H]3[C@@H]1CC[C@@H]2O (stereo not given in full) | inactive
Fc1ccccc1 | inactive
O=Nc1ccc(NO)cc1 | inactive

Compound | Potency
Nc1ccn([C@H]2CC[C@@H](CO)O2)c(=O)n1 | inactive
CC(=O)OCCC(C)C | inactive
O=[N+]([O-])c1cc(N(CCO)CCO)ccc1NCCO | inactive
CC(C)[C@H]1CC[C@@H](C)CC1=O | inactive
CCO/C([O-])=N/c1c[n+](N2CCOCC2)no1 | inactive
CN(C)CCCNCCCN(C)C | inactive
CCOC(=O)O[C@]1(C(=O)OCCl)CC[C@H]2[C@@H]3CCC4=CC(=O)C=C[C@]4(C)[C@H]3[C@@H](O)C[C@@]21C | inactive
COc1ccc(Nc2ccccc2)c(C)c1 | inactive
COc1nccnc1CC(C)C | inactive
Cc1ccc2c(Cl)cc(Cl)c(O)c2n1 | inactive
CCCCCCCC(=O)OCC(O)CO (stereo not given) | inactive
Oc1cccc2cc3cccc(O)c3c(O)c12 | inactive
O=S(=O)(O)CCO | inactive
O=S(=O)(Oc1ccc(Cl)cc1)c1ccccc1 | inactive
OCC1CCCO1 (stereo not given) | inactive
CC(=O)c1ccc([N+](=O)[O-])cc1 | inactive
CCCCC(CC)COS(=O)(=O)O (stereo not given) | inactive
CCOc1ccc2nc(S(N)(=O)=O)sc2c1 | inactive
O=C(CCNNC(=O)c1ccncc1)NCc1ccccc1 | inactive
Cc1ccc(OC(=O)CC(C)C)cc1 | inactive

Reference: PubChem BioAssay (Tox21)
